Source: PubChem BioAssay

Assay: HepG2 cell viability effects, profiling panel, calcein-AM fluorescence, 48 h, basal (AID 1164)
Conditions: higher = more signal
Also: test concentration not given here.

Structure (SMILES)	z-score
COc1ccc(CCNC(=O)[C@@]2(c3ccc([N+](=O)[O-])cc3)CC(=O)N(C3CCCCC3)[C@@H]2c2ccc(CO)cc2)cc1	1.12
C[C@@H]1NC(=O)[C@@H](Cc2ccccc2)NC(=O)[C@@]23C(=O)N[C@@H](Cc4ccccc4)C2[C@H](C)[C@@]2(C)O[C@H]2C3/C=C/C/C=C\CNC1=O (stereo partly drawn)	-0.543
CCC1=C2CN(Cc3ccccc3)[C@@H](C(=O)Cc3ccccc3)C2C=CCC1 (stereo partly drawn)	-0.342
N#Cc1ccc(NN2C(C(O)c3ccc(Br)cc3)C=CC3C(=O)N(c4ccccc4)C(=O)C32)cc1 (stereo not drawn)	1.11
OCCCC1=CC(c2ccc(CN3CCCC3)cc2)N(Cc2cc3c(cc2Br)OCO3)CC1 (stereo not drawn)	0.552
O=C(O)[C@@H]1C[C@@H]2C(=O)N3CCC[C@H]3C(=O)N2[C@@H]1c1ccc(O)cc1	-0.763
CC(C)[Si]1(C(C)C)OCc2cc(-c3ccc(-c4ccc(Cl)c(Cl)c4)o3)nc(-c3ccccc3)c21	-0.738
COc1ccc([Si](C)(C)[C@@H]2[C@@H](CCO)O[C@]3(C(=O)N(Cc4ccccc4)c4ccc(N5C(=O)c6cccc7cccc5c67)cc43)[C@H]2C)cc1	-0.916
C=C[C@H](C)[C@H](OC(=O)Nc1ccc(SC)cc1)c1ccc(OCCO)cc1	-0.47
CCOC(=O)C[C@H]1[C@H](OC(=O)c2cc3ccccc3oc2=O)[C@@H](NC(=O)c2ccc3ccccc3n2)c2cc(OCCCO)ccc2N1C(=O)Cc1ccc(OC)cc1	-0.355
O=C(NCCN1CCOCC1)[C@@H]1c2ccccc2C(=O)N(Cc2ccccc2Cl)[C@H]1c1ccc(CO)cc1	1.15
COC(=O)[C@@]1(Cc2ccc(F)cc2)[C@H]2c3cc(C(=O)N4CCCC4)n(Cc4ccc(C)c(F)c4F)c3C[C@H]2CN1C(=O)c1ccccc1	0.97
CCCCC(CC)C(O)C1C=CC2C(=O)N(c3ccccc3)C(=O)C2N1Nc1ccccc1F (stereo not drawn)	-0.553
[N-]=[N+]=Nc1ccccc1C[C@]1(C(=O)O)COC(c2ccc(OCCCO)cc2)=N1	0.215
CC(=O)NCCCC[C@@H]1NC(=O)[C@@H]2C[C@H](C(=O)NCCCCCN)[C@H](c3cccc(OCCO)c3)N2C1=O	0.74
COc1ccc(C#Cc2ccc3c(c2)[C@]2(C(=O)N3)[C@H](c3ccc(OCCO)cc3)N3[C@H](c4ccccc4)[C@H](c4ccccc4)OC(=O)[C@H]3[C@@H]2C(=O)NC[C@H](O)c2ccccc2)cc1	1.08
CC(C)NC(=O)[C@@]1(C)c2ccccc2C(=O)N(Cc2ccc(OC(F)(F)F)cc2)[C@H]1c1ccc(CO)cc1	0.0903
CCCC[C@@H](O)C1=C(COC)C[C@H]2C(=O)N(Cc3ccccc3)C(=O)[C@H]2[C@H]1CO	1.35

Assay: MM1S cell viability effects, profiling panel, calcein-AM fluorescence, 48 h, basal (AID 1165);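 also: viability of MM1S multiple myeloma cells under basal unstimulated conditions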
Conditions: higher = more signal

Structure (SMILES)	z-score
CCOC(=O)C[C@H]1[C@H](OC(=O)Cc2ccc3c(c2)OCO3)[C@@H](NC(=O)c2ccc3ccccc3n2)c2cc(OCCCO)ccc2N1C(=O)c1ccccc1	0.26
COc1ccc([Si](C)(C)[C@@H]2[C@@H](CC(=O)N(CCO)Cc3ccccc3)O[C@]3(C(=O)N(Cc4cccc(N5CCCCC5=O)c4)c4ccccc43)[C@H]2C)cc1	-1.43
C=C[C@@H](OC)[C@H](OC(=O)Nc1ccc(OC)cc1)c1ccc(O)c(F)c1	-2.17
CCCCCC1=C2CNC(C)(C(=O)OC)C=C2C(C)C1=O (stereo not drawn)	-0.865
O=C1NC(=O)C2C1C=CC(C(O)c1ccco1)N2Nc1ccc(Cl)cc1Cl (stereo not drawn)	-1.57
CCC#CCN(Cc1ccccc1Br)[C@H](/C=C/C1CC1)[C@@H](O)Cc1ccccc1	-2.23
COc1ccc([Si](C)(C)[C@@H]2[C@@H](CC(=O)N3Cc4ccccc4C[C@H]3CO)O[C@]3(C(=O)N(Cc4ccc(N5C(=O)c6cccc7cccc5c67)cc4)c4ccccc43)[C@H]2C)cc1	-2.78
[N-]=[N+]=Nc1ccccc1C[C@@]1(C(=O)NCCN2CCOCC2)N=C(c2ccc(OCCCO)cc2)O[C@@H]1c1ccccc1N=[N+]=[N-]	-2.94
CC1=C2[C@@H](CCc3ccccc3)OB(O)C[C@@H]2[C@@H]2C(=O)N(Cc3ccccc3)C(=O)[C@@H]2C1	-2.9
CC1CC/C=C\[C@H]2OC34C=CCN(Cc5ccccc5)C(=O)[C@H]3N(C(CO)C(C)C)C(=O)[C@@H]4C2C(=O)O1 (stereo partly drawn)	0.947
COc1cccc(C)c1NC(=O)O[C@H]1[C@H](OC(=O)Nc2ccc3c(c2)OCO3)[C@@H](OC(=O)Nc2ccc3c(c2)OCO3)[C@@H](OC)O[C@@H]1CO	-2.27
Cc1ccccc1C(O)C1C=CC2C(=O)NC(=O)C2N1Nc1ccccn1 (stereo not drawn)	-0.0706
CCCCC(=C=CC[C@H](O)c1ccc(OCCO)cc1)CCO	-2.4
CC(c1ccccc1)C(O)C1C=CC2C(=O)N(C)C(=O)C2N1Nc1ccccc1 (stereo not drawn)	-2.65
C=CCC(OC(C)=O)[C@@H]1[C@@H](N(Cc2ccc(-c3cccc(C(F)(F)F)c3)o2)C(=O)Cc2ccc(OC)cc2)c2cc(OCCCO)ccc2N1C(=O)c1ccc(-c2ccccc2)cc1 (stereo partly drawn)	-0.681
Cc1ccc(S[C@]2(C(=O)NC(C)C)CC(=O)N(Cc3cc(C(F)(F)F)cc(C(F)(F)F)c3)[C@@H]2c2ccc(CO)cc2)cc1	0.395
CCOC(=O)C[C@H]1[C@H](OC(=O)c2cc3ccccc3oc2=O)[C@@H](NC(=O)CC(C)C)c2cc(OCCCO)ccc2N1C(=O)c1ccc2ccccc2n1	-0.18
COc1ccc(CCNC(=O)[C@@]2(c3ccc([N+](=O)[O-])cc3)CC(=O)N(C3CCCCC3)[C@@H]2c2ccc(CO)cc2)cc1	0.547

Structure (SMILES)	z-score
C[C@@H]1NC(=O)[C@@H](Cc2ccccc2)NC(=O)[C@@]23C(=O)N[C@@H](Cc4ccccc4)C2[C@H](C)[C@@]2(C)O[C@H]2C3/C=C/C/C=C\CNC1=O (stereo partly drawn)	0.18
CCC1=C2CN(Cc3ccccc3)[C@@H](C(=O)Cc3ccccc3)C2C=CCC1 (stereo partly drawn)	0.435
N#Cc1ccc(NN2C(C(O)c3ccc(Br)cc3)C=CC3C(=O)N(c4ccccc4)C(=O)C32)cc1 (stereo not drawn)	-0.615
OCCCC1=CC(c2ccc(CN3CCCC3)cc2)N(Cc2cc3c(cc2Br)OCO3)CC1 (stereo not drawn)	-2.99
O=C(O)[C@@H]1C[C@@H]2C(=O)N3CCC[C@H]3C(=O)N2[C@@H]1c1ccc(O)cc1	-3.42
CC(C)[Si]1(C(C)C)OCc2cc(-c3ccc(-c4ccc(Cl)c(Cl)c4)o3)nc(-c3ccccc3)c21	-1.77
COc1ccc([Si](C)(C)[C@@H]2[C@@H](CCO)O[C@]3(C(=O)N(Cc4ccccc4)c4ccc(N5C(=O)c6cccc7cccc5c67)cc43)[C@H]2C)cc1	-0.61
C=C[C@H](C)[C@H](OC(=O)Nc1ccc(SC)cc1)c1ccc(OCCO)cc1	-0.889
CCOC(=O)C[C@H]1[C@H](OC(=O)c2cc3ccccc3oc2=O)[C@@H](NC(=O)c2ccc3ccccc3n2)c2cc(OCCCO)ccc2N1C(=O)Cc1ccc(OC)cc1	0.765
O=C(NCCN1CCOCC1)[C@@H]1c2ccccc2C(=O)N(Cc2ccccc2Cl)[C@H]1c1ccc(CO)cc1	-0.142
COC(=O)[C@@]1(Cc2ccc(F)cc2)[C@H]2c3cc(C(=O)N4CCCC4)n(Cc4ccc(C)c(F)c4F)c3C[C@H]2CN1C(=O)c1ccccc1	-3.35
CCCCC(CC)C(O)C1C=CC2C(=O)N(c3ccccc3)C(=O)C2N1Nc1ccccc1F (stereo not drawn)	0.566
[N-]=[N+]=Nc1ccccc1C[C@]1(C(=O)O)COC(c2ccc(OCCCO)cc2)=N1	-0.0932
CC(=O)NCCCC[C@@H]1NC(=O)[C@@H]2C[C@H](C(=O)NCCCCCN)[C@H](c3cccc(OCCO)c3)N2C1=O	0.151
COc1ccc(C#Cc2ccc3c(c2)[C@]2(C(=O)N3)[C@H](c3ccc(OCCO)cc3)N3[C@H](c4ccccc4)[C@H](c4ccccc4)OC(=O)[C@H]3[C@@H]2C(=O)NC[C@H](O)c2ccccc2)cc1	0.373
CC(C)NC(=O)[C@@]1(C)c2ccccc2C(=O)N(Cc2ccc(OC(F)(F)F)cc2)[C@H]1c1ccc(CO)cc1	-0.0831
CCCC[C@@H](O)C1=C(COC)C[C@H]2C(=O)N(Cc3ccccc3)C(=O)[C@H]2[C@H]1CO	0.887
